Shown are actives, neighbours in structure and some others; about 0.61% of the full set was active somewhere.
Vc quorum ag = inducers of Vibrio cholerae quorum light production without autoinducers. V. cholerae BH1578 lux reporter, luminescence, 6 h. AID 588436. 350,000 tested, 0.16% active. activation, % at 18.7 µM; in the data active = activation mostly above about 9.7%, no sharp cut-off
FadD28 binding = blocks FadD28 binding to the bisubstrate probe; 360,000 tested, 0.22% active; inhibition, % at 12.5 µM; fluorescence polarization; in the data active = inhibition above about 8.5%, passing the limit was not always enough
Y pestis TopoI = Y. pestis Topo-I inhibition via cleavage products | Y. pestis Topo-I cleavage product accumulation, plate reader | activity, % at 10 µM | 360,000 tested, 0.064% active; in the data active = activity above about 50%, passing the limit was not always enough
TcdB GH inh = TcdB glycohydrolase inhibition; P18177; TcdB glycohydrolase enzymatic assay, plate reader; inhibition, % at 9.99 µM; 350,000 tested, 0.24% active; AID 652162; in the data active = inhibition above about 10%
BioA inh = inhibitors of Mycobacterium tuberculosis BioA enzyme | inhibition, % at 9.99 µM | purified M. tuberculosis BioA enzyme, plate reader | 360,000 tested, 0.096% active | AID 602481; in the data active = inhibition above about 40%
Of the large screens only hits and unclear results are named; the others gave an inactive call; ! = repeats disagree.

CC(=O)C1=CCC(c2ccc(C)cc2)N(S(=O)(=O)c2ccc(C)cc2)C1 (stereo not given)	TcdB GH inh 12 (no result: Vc quorum ag, Y pestis TopoI)
O=C(c1ccco1)N1CCN(C(=O)c2cc(-c3ccncc3)nc3ccc(Br)cc23)CC1	none (no result: TcdB GH inh)
O=C(C[C@H]1CC[C@@H](NC(=O)c2cccc(F)c2)[C@@H](CO)O1)Nc1nccs1	none (no result: Vc quorum ag, FadD28 binding, Y pestis TopoI)
CC1=CC2=NC(=O)/C(=C\c3cc(C)n(-c4ccccc4)c3C)C(=N)N2O1	none
Cc1ccc(C2C(C(=O)c3cc4ccccc4o3)=C(O)C(=O)N2c2cc(C)on2)cc1 (stereo not given)	Y pestis TopoI 84.7
CCOC(=O)CN1C(=O)S/C(=C\c2ccc(-c3cccc(C(=O)O)c3C)o2)C1=O	none
C[C@@H]1CCCCCCCCCCC1=O	none
Cc1cccc(C)c1NS(=O)(=O)c1cc2c3c(c1)CC(=O)N3CCC2	none
CCCn1c(=N)c(C(=O)NC2CCCC2)cc2c(=O)n3cccc(C)c3nc21	Vc quorum ag 16.7 (no result: TcdB GH inh)
CC(C(=O)N(C)C1CCS(=O)(=O)C1)N1C(=O)/C(=C/c2ccco2)SC1=S (stereo not given)	none
O=C(CSc1ccccc1)Nc1cc(S(=O)(=O)N2CCOCC2)ccc1N1CCOCC1	TcdB GH inh 12 (no result: BioA inh)
COc1ccc2c3c(n(C)c2c1)[C@H](CO)N(Cc1ccccn1)CC31CCN(Cc2ccccn2)CC1	none (no result: Vc quorum ag, FadD28 binding, Y pestis TopoI, BioA inh)
Cc1ccc(NC(=O)CN2C(=O)S/C(=C\c3ccc(-c4cccc(C(=O)O)c4C)o3)C2=O)cc1C	FadD28 binding 12 (no result: BioA inh)
O=C1NN=C2CCCCCCC12 (stereo not given)	TcdB GH inh 11.0
O=C(C1CCOCC1)N1CC(=O)N2[C@H](C1)[C@@H](c1ccc(/C=C/c3ccccc3)cc1)[C@@H]2CO	none (no result: Vc quorum ag, FadD28 binding, Y pestis TopoI, BioA inh)
O=C(O)c1cc(N/N=C/c2c(O)ccc3ccccc23)ccc1Cl	FadD28 binding 20
O=C(NCc1ccccc1)[C@]1(Cc2ccccc2)N=C(c2ccc(OCCCO)cc2)O[C@@H]1c1ccccc1	none (no result: Vc quorum ag, FadD28 binding, Y pestis TopoI)
COc1ccc2c3c([nH]c2c1)[C@@H](CO)N(Cc1cccc(Cl)c1)CC31CN(C(C)=O)C1	none (no result: Vc quorum ag, FadD28 binding, Y pestis TopoI, BioA inh)
Cc1ccc(NC(=O)CN2C(=O)S/C(=C\c3cc(C)n(-c4ccc(C(=O)O)cc4)c3C)C2=O)cc1	FadD28 binding 59.9
O=C(CN1CCOCC1)N[C@@H]1CC[C@H](CCNC(=O)Nc2cc(F)ccc2F)O[C@H]1CO	none (no result: Vc quorum ag, FadD28 binding, Y pestis TopoI)
COCC(=O)N1[C@H](CO)[C@H]2c3ccccc3N(C(=O)Nc3ccccc3Cl)C[C@H]21	none (no result: Vc quorum ag, FadD28 binding, Y pestis TopoI)
CN(C)CCNc1cccc2sc3ccc(O)cc3c(=O)c12	TcdB GH inh 39.0 (no result: Vc quorum ag, Y pestis TopoI, BioA inh)
CSc1ccc(/C=N/Nc2cccc(C(=O)O)c2)cc1	FadD28 binding 12.8 (no result: TcdB GH inh, BioA inh)
O=C(CN1C(=O)/C(=C/c2ccco2)SC1=S)Nc1ccc(O)c(C(=O)O)c1	FadD28 binding 36
CC(C)OC(=O)C(=O)NNc1ccccc1	TcdB GH inh 14.8
Cc1ccccc1-c1nc(P(=O)(c2ccccc2)c2ccccc2)c(N2CCOCC2)o1	Y pestis TopoI 52.6 (no result: BioA inh)
C[C@H]1CN([C@@H](C)CO)C(=O)c2cccc(NC(=O)Nc3ccc(C(F)(F)F)cc3)c2O[C@@H]1CN(C)Cc1ccc(C(=O)Nc2ccccc2N)cc1	none (no result: Vc quorum ag, FadD28 binding, Y pestis TopoI, BioA inh)
COc1ccc(/C=N\NC(=O)CCN2CCN(c3ccccc3)CC2)cc1OC	none (no result: TcdB GH inh)
N#C/C(=C/c1ccc(-c2ccc(S(N)(=O)=O)cc2)o1)c1nc2ccccc2s1	FadD28 binding 20.5 (no result: TcdB GH inh, BioA inh)
Cc1ccc(S(=O)(=O)N2CC(CBr)=CCC2c2ccccc2)cc1 (stereo not given)	TcdB GH inh 16 (no result: Vc quorum ag, FadD28 binding, Y pestis TopoI, BioA inh)
CC(C)(C)[Si](C)(C)OC[C@@H]1[C@H]2c3ccccc3O[C@]1(C)NC(=S)N2C(=O)c1ccccc1	none (no result: Vc quorum ag, FadD28 binding, Y pestis TopoI, BioA inh)
COc1ccc(NC(=O)Nc2ccc3c(c2)C(=O)N([C@@H](C)CO)C[C@H](C)[C@H](CN(C)Cc2ccncc2)O3)cc1	none (no result: Vc quorum ag, FadD28 binding, Y pestis TopoI)
COC(=O)c1nc(-c2ccc3c(n2)C(=O)C(N)=C(OC)C3=O)c(N)c(-c2ccc(OC)c(OC)c2O)c1C	none
O=C(O)c1ccc2nc(-c3ccco3)c(-c3ccco3)nc2c1	FadD28 binding 13.3
C[C@@H]1CCCCO[C@H](CN(C)CC2CCCCC2)[C@H](C)CN([C@H](C)CO)C(=O)c2cc(NS(C)(=O)=O)ccc2O1	none (no result: Vc quorum ag, FadD28 binding, Y pestis TopoI)
C(=C\c1nccc2c1[nH]c1ccccc12)/c1ccccc1	none (no result: BioA inh)
CCN(CC(=O)Nc1c(F)cccc1F)C(=O)Cc1ccccc1	FadD28 binding 9.7
Cn1ncc(Br)c1C(=O)N/N=C/c1cccc(OC2CSC2)c1	TcdB GH inh 31.0 (no result: BioA inh)
